Measured values taken from PubChem BioAssay.
Active and inactive are the calls of the source.

Legend:
[1] = tested on: Plasmodium falciparum Sir2 (PF13_0152, Sir2A); experiment: Plasmodium falciparum Sir2A binding compounds – biochemical, small-molecule microarray, 635 nm fluorescence, primary screen (AID 1098); conditions: fluorescence 635 nm, higher = more signal;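 also: score merges spot fluorescence intensity with its signal-to-noise ratio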
[2] = probe aDKK1 binding to arrayed compounds – biochemical, biotinylated probe, 635/667 nm fluorescence, primary screen (AID 1099); conditions: small-molecule microarray, higher = more signal;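 also: score merges 667nm spot fluorescence with signal to noise across triplicate slides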
[3] = probe aCHRDL2 binding to arrayed compounds – biochemical, biotinylated probe, 635/667 nm fluorescence, primary screen (AID 1100); conditions: small-molecule microarray, higher = more signal
[4] = change in splice reporter luminescence, either direction, cell-based, HEK293, spliceosome inhibition project, primary screen (AID 1101); conditions: HEK293 splicing luciferase reporter, 24 h, higher = more signal, called active from +8 up or from −8 down;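 also: HEK293 cells carrying a splicing-competent luciferase reporter gene; test concentration not given here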
[5] = biological target: Fibroblast growth factor 10 (Homo sapiens) (UniProt O15520); experiment: compounds binding fibroblast growth factor 10 – biochemical, small-molecule microarray, 635 nm fluorescence, primary screen (AID 1102); conditions: FGF10 binding, fluorescence 635 nm, higher = more signal
Chain of Fibroblast growth factor 10 (Homo sapiens) (O15520 whole entry, looked up): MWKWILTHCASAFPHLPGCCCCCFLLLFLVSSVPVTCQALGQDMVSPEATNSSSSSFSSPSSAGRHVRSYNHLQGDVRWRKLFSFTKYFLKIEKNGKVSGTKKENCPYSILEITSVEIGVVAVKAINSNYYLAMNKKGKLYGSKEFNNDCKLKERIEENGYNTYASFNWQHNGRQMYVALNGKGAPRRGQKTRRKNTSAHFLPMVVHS

[6] = tested on: glycogen synthase kinase-3 (GSK3A per assay name; protocol says GSK3B); experiment: compounds binding glycogen synthase kinase-3 – biochemical, small-molecule microarray, 635 nm fluorescence, GSK3A, primary screen (AID 1103); conditions: fluorescence 635 nm, higher = more signal; also: the record names both GSK3A and GSK3B
[7] = biological target: Epidermal growth factor receptor (Homo sapiens) (UniProt P00533); experiment: compounds binding epidermal growth factor receptor – biochemical, small-molecule microarray, 635 nm fluorescence, primary screen (AID 1104); conditions: EGFR binding, higher = more signal;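 also: score merges 667 nm emission intensity with spot signal to noise over triplicate slides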
Chain of Epidermal growth factor receptor (Homo sapiens) (P00533 whole entry, looked up): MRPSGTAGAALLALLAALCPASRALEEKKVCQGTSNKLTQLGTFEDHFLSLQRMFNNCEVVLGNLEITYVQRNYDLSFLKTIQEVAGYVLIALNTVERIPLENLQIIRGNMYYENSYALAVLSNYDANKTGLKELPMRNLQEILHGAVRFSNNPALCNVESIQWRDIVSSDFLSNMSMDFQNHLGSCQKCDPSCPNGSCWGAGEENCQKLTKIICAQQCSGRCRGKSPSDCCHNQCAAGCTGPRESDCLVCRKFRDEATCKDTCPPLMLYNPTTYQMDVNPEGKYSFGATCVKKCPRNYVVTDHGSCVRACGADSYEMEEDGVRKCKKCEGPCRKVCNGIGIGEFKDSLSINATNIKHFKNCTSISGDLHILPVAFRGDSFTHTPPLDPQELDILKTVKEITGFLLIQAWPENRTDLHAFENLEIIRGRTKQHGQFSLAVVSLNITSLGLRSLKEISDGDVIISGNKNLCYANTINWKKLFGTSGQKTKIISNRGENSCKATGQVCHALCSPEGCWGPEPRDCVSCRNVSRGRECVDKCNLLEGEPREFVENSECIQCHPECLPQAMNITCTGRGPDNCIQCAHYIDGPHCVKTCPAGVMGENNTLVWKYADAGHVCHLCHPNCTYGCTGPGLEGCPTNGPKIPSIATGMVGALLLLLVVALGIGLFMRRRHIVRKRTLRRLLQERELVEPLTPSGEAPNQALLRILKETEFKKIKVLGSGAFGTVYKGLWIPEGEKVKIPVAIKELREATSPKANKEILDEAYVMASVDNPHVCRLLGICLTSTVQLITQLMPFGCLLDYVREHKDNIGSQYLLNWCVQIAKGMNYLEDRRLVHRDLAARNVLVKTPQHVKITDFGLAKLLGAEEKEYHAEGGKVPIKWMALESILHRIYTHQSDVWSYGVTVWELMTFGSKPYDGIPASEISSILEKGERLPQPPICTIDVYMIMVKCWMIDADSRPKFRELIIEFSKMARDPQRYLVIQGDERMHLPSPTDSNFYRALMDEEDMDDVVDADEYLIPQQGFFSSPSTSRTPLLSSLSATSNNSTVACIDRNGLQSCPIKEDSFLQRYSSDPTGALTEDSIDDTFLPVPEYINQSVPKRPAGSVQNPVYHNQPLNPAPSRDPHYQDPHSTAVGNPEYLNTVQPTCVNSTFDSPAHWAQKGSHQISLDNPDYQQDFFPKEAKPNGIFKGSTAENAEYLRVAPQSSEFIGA

[8] = biological target: Follistatin-related protein 3 (Homo sapiens) (UniProt O95633); experiment: compounds binding follistatin-related protein 3 – biochemical, small-molecule microarray, 635 nm fluorescence, primary screen (AID 1105); conditions: FSTL3 binding, higher = more signal;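 also: score merges emission near 667 nm and signal to noise per printed spot across three slides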
Chain of Follistatin-related protein 3 (Homo sapiens) (O95633 whole entry, looked up): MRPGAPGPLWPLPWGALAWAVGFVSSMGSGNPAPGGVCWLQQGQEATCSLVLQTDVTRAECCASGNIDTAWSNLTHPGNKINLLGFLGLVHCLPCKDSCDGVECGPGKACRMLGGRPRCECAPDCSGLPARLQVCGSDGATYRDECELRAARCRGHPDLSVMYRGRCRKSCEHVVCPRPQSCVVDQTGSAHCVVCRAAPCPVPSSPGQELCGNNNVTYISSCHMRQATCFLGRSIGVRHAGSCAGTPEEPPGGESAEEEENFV

[9] = biological target: Dickkopf-related protein 1 (Homo sapiens) (UniProt O94907); experiment: small molecules binding DKK1 protein – biochemical, small-molecule microarray, 635 nm fluorescence scan, primary screen (AID 1106); conditions: higher = more signal;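 also: score merges emission near 667 nm with signal to noise over three replicate slides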
Chain of Dickkopf-related protein 1 (Homo sapiens) (O94907 whole entry, looked up): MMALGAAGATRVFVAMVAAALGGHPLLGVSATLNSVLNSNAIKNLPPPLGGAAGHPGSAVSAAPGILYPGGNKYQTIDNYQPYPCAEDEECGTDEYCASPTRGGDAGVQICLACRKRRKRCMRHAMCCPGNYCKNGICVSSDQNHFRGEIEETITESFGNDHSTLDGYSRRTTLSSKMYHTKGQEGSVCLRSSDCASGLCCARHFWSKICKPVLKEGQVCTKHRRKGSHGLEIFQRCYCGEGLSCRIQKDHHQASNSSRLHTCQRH

[10] = tested on: Inhibin beta A chain (activin A); experiment: small molecules binding activin A – biochemical, small-molecule microarray, 635 nm fluorescence scan, primary screen (AID 1107); conditions: INHBA, higher = more signal;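 also: mouse activin A protein probed at 4.33 µg/mL on printed slides; score merges bound-protein fluorescence near 667 nm with spot signal-to-noise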
[11] = tested on: Human papillomavirus type 1a protein E7 (residues 44-93); experiment: small molecules binding HPV E7 44-93 – biochemical, small-molecule microarray, residues 44-93, 635 nm fluorescence, primary screen (AID 1108); conditions: fluorescence 635 nm, higher = more signal;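 also: E7 fragment applied at 1 µg/mL in TBST for 1 h at 4 C; score combines spot fluorescence with its signal to noise ratio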
[12] = hepatitis C replication reporter changes, two-sided – Huh7 cells, luciferase reporter, HCV replication inhibitor project, primary screen (AID 1109); conditions: Huh7 HCV replicon luciferase reporter, 48 h; higher = more signal;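 also: huh7 hepatoma cells harbouring a luciferase neomycin HCV replicon reporter; luciferase luminescence as measure of HCV replicon replication; test concentration not given here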
[13] = biological target: Left-right determination factor 2 (Homo sapiens) (UniProt O00292); experiment: small molecules binding LEFTY2 protein – biochemical, small-molecule microarray, 635 nm fluorescence scan, primary screen (AID 1110); conditions: higher = more signal
Chain of Left-right determination factor 2 (Homo sapiens) (O00292 whole entry, looked up): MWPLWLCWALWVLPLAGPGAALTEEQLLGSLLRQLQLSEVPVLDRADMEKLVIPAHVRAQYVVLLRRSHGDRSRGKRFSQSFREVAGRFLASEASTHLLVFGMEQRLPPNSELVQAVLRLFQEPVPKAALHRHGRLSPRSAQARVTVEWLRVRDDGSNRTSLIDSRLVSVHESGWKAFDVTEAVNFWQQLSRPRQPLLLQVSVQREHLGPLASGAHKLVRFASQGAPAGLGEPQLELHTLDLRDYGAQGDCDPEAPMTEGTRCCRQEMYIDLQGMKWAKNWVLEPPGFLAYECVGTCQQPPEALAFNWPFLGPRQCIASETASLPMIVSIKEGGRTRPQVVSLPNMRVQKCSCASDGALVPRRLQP

[14] = biological target: Calmodulin-1 (Homo sapiens) (UniProt P0DP23); experiment: small molecules binding calmodulin-1 with EGTA – biochemical, small-molecule microarray, Cy5-labelled CALM1, profiling panel (AID 1111); conditions: Cy5-CALM1 binding fluorescence, higher = more signal;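 also: labelled calmodulin applied in Tris saline Tween buffer holding calcium plus EGTA and DTT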
[15] = biological target: Calmodulin-1 (Homo sapiens) (UniProt P0DP23); experiment: small molecules binding Ca-loaded calmodulin-1 – biochemical, small-molecule microarray, Cy5-labelled CALM1, plus calcium, artefact control for SMM control-protein annotation, profiling panel (AID 1112); conditions: Cy5-CALM1 binding fluorescence, higher = more signal;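 also: score merges spot fluorescence with signal to noise from triplicate slides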
[16] = probe aWnt5a binding to arrayed compounds – biochemical, biotinylated probe, 635/667 nm fluorescence, primary screen (AID 1113); conditions: small-molecule microarray, higher = more signal;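 also: score merges 667 nm fluorescence intensity with signal-to-noise per printed feature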
[17] = probe aShh binding to arrayed compounds – biochemical, biotinylated probe, 635/667 nm fluorescence, primary screen (AID 1114); conditions: small-molecule microarray, higher = more signal;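 also: probe is biotin-labelled aShh protein from a stem cell growth factor screen; measures binding of labelled protein to compounds printed on the slide; score merges feature fluorescence at 667 nm with signal-to-noise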
[18] = probe aNog binding to arrayed compounds – biochemical, biotinylated probe, 635/667 nm fluorescence, primary screen (AID 1115); conditions: small-molecule microarray, higher = more signal;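 also: probe is biotinylated aNog protein used at 0.15 µg/mL for 1 h at 4 C; z-score combines 667 nm fluorescence of each spot with its signal to noise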
[19] = biological target: Torsin-1A-interacting protein 1 (Homo sapiens) (UniProt Q5JTV8); experiment: compound microarray binding of lysate hLAP1 – cell lysate, small-molecule microarray, COS7 lysate, 635/667 nm fluorescence, primary screen (AID 1116); conditions: 635 nm fluorescence, higher = more signal
Chain of Torsin-1A-interacting protein 1 (Homo sapiens) (Q5JTV8 whole entry, looked up): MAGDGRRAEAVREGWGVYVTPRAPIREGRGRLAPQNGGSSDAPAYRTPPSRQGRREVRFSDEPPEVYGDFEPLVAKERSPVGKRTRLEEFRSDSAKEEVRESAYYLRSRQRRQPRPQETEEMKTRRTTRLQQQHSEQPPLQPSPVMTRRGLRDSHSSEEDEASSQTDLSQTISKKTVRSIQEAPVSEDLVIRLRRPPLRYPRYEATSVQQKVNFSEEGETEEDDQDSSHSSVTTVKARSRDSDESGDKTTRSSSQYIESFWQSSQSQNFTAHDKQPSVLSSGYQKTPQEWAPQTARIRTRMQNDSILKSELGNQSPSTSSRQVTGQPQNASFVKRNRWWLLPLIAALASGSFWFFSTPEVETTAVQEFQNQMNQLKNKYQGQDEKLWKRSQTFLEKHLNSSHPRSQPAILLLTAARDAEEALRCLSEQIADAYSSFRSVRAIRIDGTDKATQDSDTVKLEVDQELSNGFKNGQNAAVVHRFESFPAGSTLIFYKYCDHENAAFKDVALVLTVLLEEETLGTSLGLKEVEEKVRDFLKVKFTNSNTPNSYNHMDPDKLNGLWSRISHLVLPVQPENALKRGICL

[20] = biological target: Alpha-bungarotoxin (Bungarus multicinctus) (UniProt P60615); experiment: compounds binding labelled alpha-BTX control protein – biochemical, small-molecule microarray, Alexa647 label, 635/667 nm fluorescence, artefact control for SMM control protein annotation, profiling panel (AID 1117); conditions: alpha-BTX-A647 binding fluorescence, higher = more signal
Chain of Alpha-bungarotoxin (Bungarus multicinctus) (P60615 whole entry, looked up): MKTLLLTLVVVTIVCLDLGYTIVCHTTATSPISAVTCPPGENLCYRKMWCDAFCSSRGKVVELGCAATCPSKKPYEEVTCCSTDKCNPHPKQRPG

CCN1C(C)=C(C(=O)OC)[C@@H](c2ccccc2)N2C(=O)[C@@]3(C(=O)OC)O[C@@]12[C@@H]1C(=O)N(c2ccccc2)C(=O)[C@@H]13 gave a composite z-score [1] of 0.286, a composite z-score [2] of 0.0355 and a composite z-score [3] of -0.253. The z-score [4] was -1.66 (inactive), the composite z-score [5] was 1 and the composite z-score [6] was 0.85. For the same compound, the composite z-score [7] was 0.472, the composite z-score [8] was 1.24 and the composite z-score [9] was 0.4. The composite z-score [10] was -0.545, the composite z-score [11] was 0.121 and the z-score [12] was -0.181. It also gave a composite z-score [13] of 0.341, a composite z-score [14] of -0.173 and a composite z-score [15] of -0.525. For the same compound, the composite z-score [16] was -0.0758, the composite z-score [17] was 0.0893 and the composite z-score [18] was 0.221. It also gave a composite z-score [19] of 0.905 and a composite z-score [20] of 0.38.

CCOC(=O)C1=CCC(c2cccc3ccccc23)N(S(=O)(=O)c2ccc(C)cc2)C1 (stereo not given) gave a composite z-score [1] of 0.471, a composite z-score [2] of 0.981 and a composite z-score [3] of 0.596. For the same compound, the z-score [4] was 0.664 (inactive), the composite z-score [5] was 0.279 and the composite z-score [6] was 0.912. For the same compound, the composite z-score [7] was 0.385, the composite z-score [8] was 0.681 and the composite z-score [9] was -0.141. The composite z-score [10] was 1.41, the composite z-score [11] was 1.09 and the z-score [12] was -0.874. The composite z-score [13] was 0.0938, the composite z-score [14] was 1.47 and the composite z-score [15] was 0.509. The composite z-score [16] was 0.0763, the composite z-score [17] was 0.203 and the composite z-score [18] was 0.276. For the same compound, the composite z-score [19] was 0.871 and the composite z-score [20] was 1.3.
